Measurements taken from PubChem BioAssay (EPA / NIEHS).
Values joined by “and” are separate entries in the source; they are usually repeats but may differ in a detail not shown here. Identical values can stand only once. Active and inactive are the calls of the source. How the source made its calls: active means hit-call score of the fitted dose curve at least 0.9, where 1 is the maximum; inactive means score below 0.9.

Columns and labels:
[1] = read-out: Macrophage colony-stimulating factor (MCSF), CSF1 (gene 1435); assay: BSK_hDFCGF_MCSF: BioMAP Diversity Plus: hDFCGF Assay for Macrophage colony-stimulating factor (MCSF) Biomarker Activity (AID 2283060); settings: primary human foreskin fibroblasts; actives raise or lower the signal
How it was run: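 Human foreskin fibroblast primary cultures; M-CSF measured by ELISA 24 hours after chemical dosing. Bidirectional fitting relative to DMSO, with overt cytotoxicity tracked by parallel SRB total-protein staining (0.1% SRB, 10% TCA fixation, 560 nm).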

[2] = BSK_hDFCGF_SRB: Viability Assessment in the BioMAP Diversity Plus: hDFCGF Assay (AID 2283061); settings: primary human foreskin fibroblasts;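 further: cells exposed to compound for 24 h before the read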
How it was run: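 Human foreskin fibroblasts in 96-well plates were treated 24 h. Total protein was measured by 0.1% SRB staining after 10% TCA fixation, read at 560 nm. Data were fitted bidirectionally against DMSO.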

[3] = read-out: TIMP metallopeptidase inhibitor 1 (TIMP1), TIMP1 (gene 7076); assay: BSK_hDFCGF_TIMP1: BioMAP Diversity Plus: hDFCGF Assay for TIMP metallopeptidase inhibitor 1 (TIMP1) Biomarker Activity (AID 2283062); settings: primary human foreskin fibroblasts; actives raise or lower the signal
How it was run: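 Human foreskin fibroblast primary cultures dosed for 24 h; secreted/surface TIMP-1 quantified by ELISA. Bidirectional curve fitting against DMSO baseline; cytotoxicity tracked in parallel cultures by SRB total-protein staining.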

[4] = read-out: Monokine induced gamma interferon (MIG), CXCL9 (gene 4283); assay: BSK_hDFCGF_MIG: BioMAP Diversity Plus: hDFCGF Assay for Monokine induced gamma interferon (MIG) Biomarker Activity (AID 2283063); settings: primary human foreskin fibroblasts; actives raise or lower the signal
How it was run: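 MIG/CXCL9 measured by ELISA 24 h after dosing primary human skin fibroblasts. Activity fitted in both directions against DMSO controls. Cytotoxicity was checked in parallel cultures by SRB staining read at 560 nm.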

[5] = read-out: Matrix Metallopeptidase 1 (MMP1), MMP1 (gene 4312); assay: BSK_hDFCGF_MMP1: BioMAP Diversity Plus: hDFCGF Assay for Matrix Metallopeptidase 1 (MMP1) Biomarker Activity (AID 2283064); settings: primary human foreskin fibroblasts; actives raise or lower the signal
How it was run: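 hDFCGF primary fibroblasts (human foreskin); chemical added; 24 h; MMP1 by ELISA; bidirectional fit vs DMSO.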

[6] = read-out: Vascular cell adhesion molecule 1 (VCAM1), VCAM1 (gene 7412); assay: BSK_hDFCGF_VCAM1: BioMAP Diversity Plus: hDFCGF Assay for Vascular cell adhesion molecule 1 (VCAM1) Biomarker Activity (AID 2283065); settings: primary human foreskin fibroblasts; actives raise or lower the signal;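 on AC50: VCAM-1 protein level quantified by ELISA after 24 h chemical exposure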
How it was run: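 Human foreskin fibroblast primary cells dosed with chemical, VCAM-1 measured by ELISA at 24 h. Bidirectional curve fitting relative to DMSO as negative control/baseline.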

[7] = read-out: Plasminogen activator inhibitor-1 (PAI1), SERPINE1 (gene 5054); assay: BSK_hDFCGF_PAI1: BioMAP Diversity Plus: hDFCGF Assay for Plasminogen activator inhibitor-1 (PAI1) Biomarker Activity (AID 2283066); settings: primary human foreskin fibroblasts; actives raise or lower the signal
How it was run: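 Primary dermal fibroblasts (human foreskin), hDFCGF system; compound 24 h; PAI-1 by ELISA; bidirectional fit vs DMSO control.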

[8] = read-out: Intercellular Adhesion Molecule 1 (ICAM1), ICAM1 (gene 3383); assay: BSK_KF3CT_ICAM1: BioMAP Diversity Plus: KF3CT Assay for Intercellular Adhesion Molecule 1 (ICAM1) Biomarker Activity (AID 2283067); settings: primary human keratinocytes with fibroblasts; actives raise or lower the signal
How it was run: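 Human keratinocyte–foreskin fibroblast co-culture was treated for 24 h. Cell-surface ICAM-1 was quantified by ELISA, fitted bidirectionally relative to DMSO. Cytotoxicity was checked in parallel cultures by SRB total-protein staining.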

[9] = read-out: Interferon-gamma inducible Protein 10 (IP10), CXCL10 (gene 3627); assay: BSK_KF3CT_IP10: BioMAP Diversity Plus: KF3CT Assay for Interferon-gamma inducible Protein 10 (IP10) Biomarker Activity (AID 2283068); settings: primary human keratinocytes with fibroblasts; actives raise or lower the signal
How it was run: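 Human keratinocyte plus foreskin fibroblast primary co-culture exposed to test chemical for 24 h; IP-10 measured by ELISA. Concentration-response fitted bidirectionally against DMSO control as baseline.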

[10] = BSK_KF3CT_SRB: Viability Assessment in the BioMAP Diversity Plus: KF3CT Assay (AID 2283069); settings: primary human keratinocytes with fibroblasts;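 further: total protein by sulforhodamine B staining as a cytotoxicity measure; read 24 h after compound addition; fitted for both signal gain and loss against DMSO baseline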
How it was run: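 Keratinocytes co-cultured with foreskin fibroblasts (human primary); chemical added, 24 h; fix 10% TCA, stain 0.1% SRB, A560. Bidirectional fit vs DMSO.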

[11] = read-out: Interleukin-1 alpha (IL1a), IL1A (gene 3552); assay: BSK_KF3CT_IL1a: BioMAP Diversity Plus: KF3CT Assay for Interleukin-1 alpha (IL1a) Biomarker Activity (AID 2283070); settings: primary human keratinocytes with fibroblasts; actives raise or lower the signal
How it was run: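 Chemicals were dosed onto co-cultured human keratinocytes and foreskin fibroblasts, IL-1a was quantified by ELISA at 24 h, and activity was fitted in both directions relative to DMSO controls.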

[12] = read-out: TIMP metallopeptidase inhibitor 2 (TIMP2), TIMP2 (gene 7077); assay: BSK_KF3CT_TIMP2: BioMAP Diversity Plus: KF3CT Assay for TIMP metallopeptidase inhibitor 2 (TIMP2) Biomarker Activity (AID 2283071); settings: primary human keratinocytes with fibroblasts; actives raise or lower the signal
How it was run: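 Cells: human keratinocytes co-cultured with foreskin fibroblasts. Treat with chemical, 24 h. Measure TIMP-2 by ELISA; fit curves bidirectionally vs DMSO baseline.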

[13] = read-out: C-C motif chemokine 2 (Homo sapiens) (UniProt P13500); assay: BSK_KF3CT_MCP1: BioMAP Diversity Plus: KF3CT Assay for Monocyte Chemoattractant Protein 1 (MCP1/CCL2) Biomarker Activity (AID 2283073); settings: primary human keratinocytes with fibroblasts; actives raise or lower the signal
How it was run: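 Human keratinocyte–foreskin fibroblast co-culture; MCP-1 measured by ELISA 24 h after dosing. Bidirectional fit vs DMSO; cytotoxicity tracked by SRB total protein in parallel cultures.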

[14] = read-out: Matrix Metallopeptidase 9 (MMP9), MMP9 (gene 4318); assay: BSK_KF3CT_MMP9: BioMAP Diversity Plus: KF3CT Assay for Matrix Metallopeptidase 9 (MMP9) Biomarker Activity (AID 2283074); settings: primary human keratinocytes with fibroblasts; actives raise or lower the signal;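 on AC50: MMP9 protein level quantified by ELISA in the co-culture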
How it was run: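 Human keratinocyte/foreskin fibroblast co-culture; compound added; 24 h; MMP-9 by ELISA; bidirectional fit vs DMSO baseline.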

[15] = read-out: urokinase plasminogen activator (uPA), PLAU (gene 5328); assay: BSK_KF3CT_uPA: BioMAP Diversity Plus: KF3CT Assay for urokinase plasminogen activator (uPA) Biomarker Activity (AID 2283075); settings: primary human keratinocytes with fibroblasts; actives raise or lower the signal
How it was run: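 ELISA readout of uPA, analyzed for signal gain or loss relative to DMSO, from a human primary keratinocyte–foreskin fibroblast co-culture measured 24 h after chemical treatment.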

[16] = read-out: CD40, CD40 (gene 958); assay: BSK_LPS_CD40: BioMAP Diversity Plus: LPS Assay for CD40 Biomarker Activity (AID 2283076); settings: primary human HUVEC with PBMC; actives raise or lower the signal
How it was run: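 HUVEC plus PBMC co-culture stimulated with LPS; CD40 quantified by ELISA 24 h after compound dosing. Fitting was bidirectional relative to DMSO. SRB staining of parallel cultures flagged overt cytotoxicity.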

[17] = read-out: Interleukin-8 (IL8), CXCL8 (gene 3576); assay: BSK_LPS_IL8: BioMAP Diversity Plus: LPS Assay for Interleukin-8 (IL8) Biomarker Activity (AID 2283078); settings: primary human HUVEC with PBMC; actives raise or lower the signal
How it was run: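 Human umbilical vein endothelial cells co-cultured with PBMC, LPS-stimulated, exposed to compound for 24 h. IL-8 quantified by ELISA; fitted in both directions against DMSO, with SRB total-protein staining of parallel cultures for cytotoxicity.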

[18] = BSK_LPS_SRB: Viability Assessment in the BioMAP Diversity Plus: LPS Assay (AID 2283079); settings: primary human HUVEC with PBMC;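 further: total protein by sulforhodamine B absorbance as a cytotoxicity measure; measured one day after compound addition; fitted in both directions against DMSO so loss or gain of signal counts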
How it was run: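 Co-culture of human umbilical vein endothelial cells and PBMC, read 24 h after dosing. Total protein by 0.1% SRB staining after 10% TCA fixation, absorbance at 560 nm; bidirectional fit against DMSO.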

[19] = read-out: Transforming growth factor beta 1 (TGFb1), TGFB1 (gene 7040); assay: BSK_KF3CT_TGFb1: BioMAP Diversity Plus: KF3CT Assay for Transforming growth factor beta 1 (TGFb1) Biomarker Activity (AID 2283072); settings: primary human keratinocytes with fibroblasts; actives raise or lower the signal
How it was run: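 Primary human skin cells (keratinocytes, foreskin fibroblasts) were co-cultured, exposed to test chemical and sampled at 24 h. TGF-b1 levels were measured by ELISA and fitted bidirectionally relative to DMSO.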

[20] = read-out: E-selectin (Homo sapiens) (UniProt P16581); assay: BSK_LPS_Eselectin: BioMAP Diversity Plus: LPS Assay for Eselectin Biomarker Activity (AID 2283077); settings: primary human HUVEC with PBMC; actives raise or lower the signal
How it was run: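 Human umbilical vein endothelial cells co-cultured with PBMC under LPS stimulation; cell-surface E-selectin measured by ELISA 24 h after dosing. Change in either direction versus DMSO, with SRB total-protein staining in parallel cultures for cytotoxicity.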

Measured: AC50

E-selectin (Homo sapiens), sequence (P16581 whole entry, looked up): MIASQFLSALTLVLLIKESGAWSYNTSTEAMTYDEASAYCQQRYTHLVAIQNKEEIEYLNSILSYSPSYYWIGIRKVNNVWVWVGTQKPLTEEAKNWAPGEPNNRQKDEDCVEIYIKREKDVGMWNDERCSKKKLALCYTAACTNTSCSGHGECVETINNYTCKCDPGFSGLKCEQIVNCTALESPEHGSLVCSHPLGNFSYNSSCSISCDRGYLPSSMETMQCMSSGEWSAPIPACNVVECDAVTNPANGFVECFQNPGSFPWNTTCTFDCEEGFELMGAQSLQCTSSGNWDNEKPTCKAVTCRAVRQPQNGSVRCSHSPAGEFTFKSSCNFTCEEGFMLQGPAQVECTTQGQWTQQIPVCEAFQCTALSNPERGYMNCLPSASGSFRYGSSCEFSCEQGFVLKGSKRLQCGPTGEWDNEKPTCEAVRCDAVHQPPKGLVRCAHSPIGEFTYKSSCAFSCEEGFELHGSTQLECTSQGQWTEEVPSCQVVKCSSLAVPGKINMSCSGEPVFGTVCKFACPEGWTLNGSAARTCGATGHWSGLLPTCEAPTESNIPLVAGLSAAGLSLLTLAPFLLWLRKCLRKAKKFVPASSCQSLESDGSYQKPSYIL

c1ccc(Nc2cccc3ccccc23)cc1
active: [1] 20 µM and 14.5 µM | [2] 32.7 µM and 33.1 µM | [3] 29.6 µM and 28.8 µM | [4] 27.5 µM and 23.4 µM | [5] 30.7 µM and 30 µM | [6] 21.2 µM and 20 µM | [7] 13.1 µM and 12.3 µM | [8] 30.7 µM and 37.7 µM | [9] 34.2 µM and 35.7 µM | [10] 31.8 µM and 34.8 µM | [11] 29.8 µM and 28.6 µM | [12] 34.5 µM and 33.3 µM | [13] 28.8 µM and 26.7 µM | [14] 31.3 µM and 31.7 µM | [15] 33.8 µM and 32.2 µM | [16] 22.9 µM and 30.7 µM | [17] 24.5 µM and 20 µM | [18] 31.5 µM and 32.4 µM

CC(c1cc(C(C)(C)C)cc(C(C)(C)C)c1O)c1cc(C(C)(C)C)cc(C(C)(C)C)c1O
active: [7] 358 nM
not listed: [16]
inactive: all other assays above

CCCCCCOC(=O)CCCCC(=O)OCCCCCC
not listed: [16]
inactive: all other assays above

CCOC(=O)/C=C\C(=O)OCC
active: [13] 3.97 µM
not listed: [16]
inactive: all other assays above

C=CC(=O)OCCCCCCOC(=O)C=C
inactive: [13]
active: [1] 5.72 µM | [2] 5.41 µM | [3] 9.84 µM | [4] 3.3 µM | [5] 12.8 µM | [6] 881 nM | [7] 11500 nM | [8] 20 µM | [9] 26.6 µM | [10] 20 µM | [11] 11.3 µM | [12] 20 µM | [19] 3.97 µM | [14] 12.5 µM | [15] 20 µM | [20] 9.18 µM | [17] 4.79 µM | [18] 20 µM

O=C(Cl)c1c(Cl)c(Cl)c(C(=O)Cl)c(Cl)c1Cl
active: [7] 16 nM
not listed: [16]
inactive: all other assays above
